# p53null 39C kill: p53 null cell cytotoxicity, nonpermissive temperature; H1299 p53-null (neo) cells, 39C, ATPlite viability, 24 h; Potency, µM (top dose mostly 46.1 µM), for the others: at the top dose activity, negative = cell killing, usual class: cytotoxic; hit rate 0.97% among 55,000;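 further: potency means the concentration at half of the fitted maximal effect; 0% = DMSO only and -100% = full killing by 100 µM tamoxifen; nearly all actives have a fitted effect of over 50% in size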
#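 ATP-luminescence viability readout (ATPlite, 20 min RT) after 24 hr compound treatment at 39C of H1299-neo or H1299-p53A138V cells; titration up to 46 uM; normalized to DMSO and 100 uM tamoxifen; Hill-fit AC50.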
# OvCa metastasis: ovarian cancer metastasis inhibition, 3D TME model; SKOV3ip1-GFP adhesion/invasion on 3D omental model, fluorescence; Potency, µM (titrated, usually from 45.8 µM), inactives show at the top dose activity change, negative = inhibition, actives largely listed as inhibitors; hit rate 0.1% among 46,000;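 further: potency means the concentration at half of the fitted maximal effect; plate controls were DMSO wells for no effect and tomatine positive control wells for full effect; nearly all actives have a fitted effect of over 65% in size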
#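 A 3D layer of primary human omental fibroblasts, mesothelial cells, fibronectin and collagen I, grown 48 hr, received SKOV3ip1-GFP cells in serum-free medium plus compounds at 0.36-46 umol/L. After 2 hr RT and 16 hr 37 C, fixed adherent GFP cells were counted; normalized to DMSO and tomatine.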
# p53null 32C tox: kills p53 null cells at the permissive temperature | H1299-neo p53 null cells, ATP luminescence, 24 h, 32C | hit rate 0.62% among 55,000 | Potency, µM (titrated, usually from 46.1 µM), inactives show top-dose activity change, negative = cytotoxicity, most hits filed as cytotoxic;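 further: potency means the concentration at half of the fitted maximal effect; 0% = DMSO only and -100% = full killing by 100 µM tamoxifen; nearly all actives have a fitted effect of over 55% in size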
#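 Cells lacking p53 (H1299-neo) are plated at 600 per well and allowed to settle overnight at 37C. Test compounds (up to 46 uM) are added and held 24 hours at 32C, then ATP is quantified by luminescence.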
# S16 F2sN tox: cytotoxicity in S16 Pmp22-F2sN Schwann cells. S16 Pmp22-F2sN Schwann cells viability, CellTiter-Glo, 24 h. Potency, µM (highest dose often 57.5 µM), for inactives: top-dose activity change, negative = cytotoxicity, actives largely listed as cytotoxic. hit rate 0.48% among 43,000; further: potency means the concentration at half of the fitted maximal effect; on the % scale 0 is the no-effect control and ±100 the full control effect; nearly all actives have a fitted effect of over 65% in size
#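 S16 Schwann cells carrying the Pmp22-F2sN reporter, seeded in 1536-well format, were exposed to library compounds for 24 h at 37C. Viability was read as CellTiter-Glo luminescence after 15 min at room temperature.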
# PMP22 txn: PMP22 gene transcription modulation | hit rate 2% among 43,000 | Potency, µM (titrated, usually from 57.5 µM), inactives show at the top dose activity change, negative = inhibition, most hits filed as inhibitors | AID 1508649 | S16 Pmp22-F2sN Schwann cells (luciferase reporters placed in the Pmp22 gene), FLuc/NLuc coincidence luminescence, 24 h; active means clear falling dose curves in both reporters; inconclusive means both reporters move, but less clearly or upward; inactive means either reporter flat; the % is the NLuc reporter signal; further: potency means the concentration at half of the fitted maximal effect; on the % scale 0 is the no-effect control and ±100 the full control effect
#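 Schwann cells carrying the coincidence reporter were exposed to library compounds for 24 h at 37C, then lysed and read for FLuc and, after quenching, NLuc luminescence on a CCD imager.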
# pS6 MEF inh: reduces mTORC1 signaling in Tsc2 and p53 null MEF cells | Potency, µM (titrated, usually from 38.3 µM), for inactives: top-dose activity change, negative = inhibition, most hits filed as inhibitors | Tsc2-/- p53-/- MEF, phospho-rpS6 immunofluorescence/PI, 24 h | hit rate 0.78% among 44,000;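 further: potency means the concentration at half of the fitted maximal effect; plate controls were DMSO for no effect and rapamycin for full effect; nearly all actives have a fitted effect of over 50% in size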
#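 Read-out: phospho-S6 Alexa-488 intensity over PI intensity per well, scored as % active cells using thresholds from rapamycin (7.5 nM) and DMSO controls. Tsc2-/-, p53-/- MEFs exposed to compound for 24 h; PI cell count recorded as viability.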
# NLuc sat counter: NanoLuc enzyme inhibition artifact for PMP22 screen | shares compounds with PMP22 txn | Secreted NLuc enzyme (filtered S16 cell medium), Nano-Glo luminescence | Potency, µM (doses to about 57.5 µM), inactives show at the top dose activity change, negative = inhibition, most hits filed as inhibitors | hit rate 4% among 690 | AID 1508638; further: potency means the concentration at half of the fitted maximal effect; on the % scale 0 is the no-effect control and ±100 the full control effect
# NLuc Km ctr: inhibits NanoLuc under Km conditions, PMP22 counter-screen; hit rate 5% among 690; secreted NLuc enzyme, coelenterazine luminescence, Km conditions; AID 1508639; shares compounds with PMP22 txn; Potency, µM (top dose mostly 57.5 µM), inactives show at the highest dose activity change, negative = inhibition, hits mostly inhibitors; further: potency means the concentration at half of the fitted maximal effect; on the % scale 0 is the no-effect control and ±100 the full control effect
# FLuc ctr PMP22: firefly luciferase enzyme inhibition artifact for PMP22 screen. purified P. pyralis FLuc, luminescence, 10 min. AID 1508640. 690 tested, under 10 active. Potency, µM (top dose mostly 57.5 µM), for inactives: top-dose activity, negative = inhibition, actives largely listed as inhibitors. shares compounds with PMP22 txn; further: % of control where 0% means no effect
# Target sequence (P08659 whole entry, looked up): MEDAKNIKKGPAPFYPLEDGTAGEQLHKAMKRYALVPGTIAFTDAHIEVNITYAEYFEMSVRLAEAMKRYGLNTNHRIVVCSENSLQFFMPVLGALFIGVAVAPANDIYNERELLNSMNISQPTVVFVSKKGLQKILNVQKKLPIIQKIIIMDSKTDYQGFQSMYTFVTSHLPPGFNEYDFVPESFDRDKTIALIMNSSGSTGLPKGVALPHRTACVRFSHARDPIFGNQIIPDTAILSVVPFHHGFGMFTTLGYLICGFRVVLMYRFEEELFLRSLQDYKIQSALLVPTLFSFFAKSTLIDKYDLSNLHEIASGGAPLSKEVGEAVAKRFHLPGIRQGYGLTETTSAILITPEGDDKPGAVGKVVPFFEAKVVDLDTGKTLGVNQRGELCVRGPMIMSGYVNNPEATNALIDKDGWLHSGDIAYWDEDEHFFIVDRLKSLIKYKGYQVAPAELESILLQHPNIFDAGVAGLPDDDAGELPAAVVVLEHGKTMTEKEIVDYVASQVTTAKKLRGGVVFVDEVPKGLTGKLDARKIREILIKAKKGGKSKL
# S16 F2sN tox cnf: S16 Schwann cell cytotoxicity, confirmatory. hit rate 7% among 690. shares compounds with PMP22 txn. S16 Schwann cells viability, CellTiter-Glo ATP luminescence, 24 h. AID 1508641. Potency, µM (titrated, usually from 57.5 µM), without a hit: at the highest dose activity change, negative = viability loss, usual class: cytotoxic; further: potency means the concentration at half of the fitted maximal effect; on the % scale 0 is the no-effect control and ±100 the full control effect
# PMP22 txn cnf: confirmation of modulators of PMP22 gene transcription in S16 cells. shares compounds with PMP22 txn. S16 Schwann cells Pmp22-F2sN, dual luciferase, 24 h. Potency, µM (titrated, usually from 57.5 µM), for the others: at the top dose activity change, negative = inhibition, usual class: inhibitors. hit rate 22% among 690. AID 1508646; active means clear falling dose curves in both reporters; inconclusive means both reporters move, but less clearly or upward; inactive means either reporter flat; the % is the FLuc reporter signal; further: potency means the concentration at half of the fitted maximal effect
# PMP22 prot conf: rat PMP22 protein level modulation, confirmatory; shares compounds with PMP22 txn; S16 Schwann cells Pmp22-HiBiT, luminescence, 48 h; Potency, µM (doses to about 27.9 µM), inactives show at the highest dose activity change, negative = inhibition, usual class: inhibitors; 95 tested, under 10 active
# Target sequence (P25094 whole entry, looked up): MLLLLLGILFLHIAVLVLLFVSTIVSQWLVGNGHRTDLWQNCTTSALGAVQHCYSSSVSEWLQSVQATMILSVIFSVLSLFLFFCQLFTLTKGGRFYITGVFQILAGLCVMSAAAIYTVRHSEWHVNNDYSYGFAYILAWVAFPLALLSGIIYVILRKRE
# The depositor's hits bear a star; i = inactive; ? = inconclusive; . = not tested or not shown. A selection: hits, their analogues and other compounds. The true share with any hit is near 3%. Unless noted, the call rests on the fitted dose curve; in most records, active means well fitted curve in the direction sought with a large enough effect; inconclusive means small, poorly fitted or top-dose-only effect, or another doubt; inactive means no such curve, though single readings can be large; an effect the other way counts as inactive or inconclusive.
SMILES,p53null 39C kill,OvCa metastasis,p53null 32C tox,S16 F2sN tox,PMP22 txn,pS6 MEF inh,NLuc sat counter,NLuc Km ctr,FLuc ctr PMP22,S16 F2sN tox cnf,PMP22 txn cnf,others
COc1ccc(OC)c(CNS(=O)(=O)c2ccc3[nH]c4c(c3c2)CCCCC4)c1,39%,14%,9%,-18%,15µM*,-8%,-11%,?,2%,1%,-16%,
CC1=C(C(=O)Nc2cc3cn[nH]c3cc2F)C(c2ccc(Cl)cc2F)N=C(c2ccnc(Cl)c2)N1 (configuration not stated),.,17%,.,.,.,.,.,.,.,.,.,
CNC(=O)c1cc(Oc2ccc(NC(=O)Nc3ccc(Cl)c(C(F)(F)F)c3)c(F)c2)ccn1,.,-26%,.,.,.,.,.,.,.,.,.,
CCc1nn(CC(=O)N(CC)Cc2ccccc2)c(=O)c2cc3occc3n12,8%,i,-7%,6%,?,0%,-20%,?,3%,5%,-3%,
N#Cc1cc(NC(=O)Nc2nnc(-c3ccncc3)s2)ccc1-c1cn[nH]c1,.,-5%,.,.,.,.,.,.,.,.,.,
CCn1c(=O)c2cc(C(=O)NC3CCC(C)CC3)sc2c2ccccc21 (configuration not stated),-9%,i,-7%,?,17µM*,-10%,?,-19%,-3%,18%,-7%,
O=C(NCCc1csc(-c2ccc(F)cc2)n1)c1cccc(F)c1,-14%,-4%,-15%,25%,?,-1%,.,.,.,.,.,
Clc1ccc(C(c2ccccc2)c2c[nH]c3ccccc23)s1 (configuration not stated),-9%,6%,7%,27%,?,?,.,.,.,.,.,
Cc1ccc(F)cc1NC(=O)CSc1nc(-c2cccs2)cc(C(F)(F)F)n1,?,-1%,-3%,0%,14µM*,?,-20%,-17%,2%,-8%,-14%,
Cc1cccc(Nc2c3c(nc4nncn24)CCC3)c1C,-19%,-21%,-4%,-2%,?,2%,?,9%,-6%,3%,?,PMP22 prot conf=2%
CCOc1ccccc1CNC(=O)CCn1c(=O)c2cccn2c2ccc(F)cc21,56%,1%,10%,6%,14µM*,?,1%,1%,0%,-2%,?,
Cc1ccccc1Nc1c2c(nc3nncn13)CCC2,-20%,10%,-5%,8%,-10%,-9%,.,.,.,.,.,
Cc1cc(N2CCCCC2)nc2ccc(NC(=O)/C=C/c3ccccc3Cl)cc12,3%,-22%,-2%,?,?,-15%,.,.,.,.,.,
O=C1COc2ccc(-c3cc(-c4ccc(F)cc4)c4c(n3)-c3ccccc3OC4)cc2N1,.,i,.,24%,17µM*,1%,-5%,7%,6%,?,?,
COc1ccc(CN2CCN(Cc3cc(=O)oc4cc(C)ccc34)CC2)c(OC)c1OC,?,i,-11%,?,17µM*,?,-15%,5%,3%,-28%,-21%,
CCOCCCn1c(=N)c(C(=O)NC(C)c2ccccc2)cc2c(=O)n3cc(C)ccc3nc21 (configuration not stated),20%,-1%,-3%,5%,-23%,14%,.,.,.,.,.,
O=C(CCc1ccc(O)cc1)c1c(O)cc(O)cc1O[C@@H]1O[C@H](CO)[C@H](O)[C@H](O)[C@H]1O,.,-15%,.,.,.,.,.,.,.,.,.,
C[C@@]12C[C@@]3(O)O[C@@H](O1)[C@]1(COC(=O)c4ccccc4)[C@@H]3C[C@@]12O[C@@H]1O[C@H](CO)[C@@H](O)[C@H](O)[C@@H]1O,.,15%,.,.,.,.,.,.,.,.,.,
O=C(NCCc1csc(-c2ccc(F)cc2)n1)c1c(F)cccc1Cl,1%,-4%,3%,5%,?,-8%,?,?,?,-9%,29%,
Cc1ccc(NC(=O)CSc2nc(-c3ccco3)cc(C(F)(F)F)n2)cc1,-9%,-4%,5%,-8%,2.1µM*,?,-7%,-1%,7%,-12%,-13%,
CCN1C(=O)c2ccccc2S(=O)c2ccc(C(=O)N3CCN(c4cccc(Cl)c4)CC3)cc21 (configuration not stated),-2%,i,-11%,-4%,18µM*,-5%,3.9µM*,3.4µM*,-1%,-5%,?,
Cc1ccc(/C=C/c2onc(C)c2S(=O)(=O)N2CCC(C(=O)Nc3cc(C)ccc3C)CC2)cc1,-8%,i,0%,?,-19%,5%,.,.,.,.,.,
Cc1cc(Nc2cccc(Br)c2)n2c(nc3ccccc32)c1C#N,-25%,i,-17%,?,9µM*,-5%,-18%,?,7%,10%,?,
Cc1cc(C)cc(NC(=O)CN(C)S(=O)(=O)c2ccc3[nH]c4c(c3c2)CCCC4)c1,-20%,0%,6%,-6%,?,0%,.,.,.,.,.,
COC(=O)c1c(-c2ccc(Cl)cc2)noc1N1CCN(c2cccc(C)c2C)CC1,22%,?,-9%,?,?,-18%,.,.,.,.,.,
CCOC(=O)C1CCN(C(=O)C2CCN(c3nnc(C)c4c(C)n(-c5ccccc5)nc34)CC2)CC1,-4%,i,19%,18%,14µM*,-5%,-10%,0%,3%,2%,-22%,
